Source: PubChem BioAssay (several laboratories)
MEKK2wt PB1 HTS – raises or lowers MEK5 binding to wildtype human MEKK2 PB1 domain; Q9Y2U5; bead flow cytometry, Alexa488-MEK5 binding to MEKK2 WT; actives lie on both sides; binding response (% of control), % at 10 µM; actives 1.1% (n = 290,000); AID 1531; in the data active = binding response below about 67% or above about 130%
Rce1 inhib – inhibitors of yeast Ras-converting enzyme | yeast membranes, quenched prenylated peptide cleavage fluorescence | calls only | actives 0.27% (n = 290,000) | AID 2563;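 active = fall in fluorescence gain of 50% or more versus controls, with final raw signal at or below 3038400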
Target sequence (Q03530 whole entry, looked up): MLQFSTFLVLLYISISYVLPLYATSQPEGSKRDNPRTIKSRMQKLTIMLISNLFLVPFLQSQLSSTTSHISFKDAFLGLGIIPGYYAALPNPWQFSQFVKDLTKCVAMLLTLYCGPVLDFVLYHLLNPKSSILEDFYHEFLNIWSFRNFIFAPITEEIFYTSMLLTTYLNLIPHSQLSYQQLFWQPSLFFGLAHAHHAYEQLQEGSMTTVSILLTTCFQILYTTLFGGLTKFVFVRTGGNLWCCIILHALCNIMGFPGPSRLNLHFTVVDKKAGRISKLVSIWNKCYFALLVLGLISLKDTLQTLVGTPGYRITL
MEKK3 PB1 HTS – MEKK3-MEK5 PB1 interaction, increase or decrease; Q99759; bead-based flow cytometry, Alexa488-MEK5 binding to MEKK3; actives lie on both sides; 0 = blocked by unlabeled MEK5, 100 = vehicle; binding response (% of control), % at 10 µM; actives 1.4% (n = 290,000); AID 1529;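 active = binding response more than 3 SD above or below the average of its plate-row segment, actives on both sides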;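 also: Alexa488 bead fluorescence after subtracting the streptavidin-only scavenger bead signal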
UBC13 polyUb – human UBC13 polyubiquitination inhibition; actives 0.47% (n = 330,000); UBC13 polyubiquitin chain formation, TR-FRET; inhibition, % at 20 µM; P61088; in the data active = inhibition above about 45%, passing the limit was not always enough
Target sequence (P61088 whole entry, looked up): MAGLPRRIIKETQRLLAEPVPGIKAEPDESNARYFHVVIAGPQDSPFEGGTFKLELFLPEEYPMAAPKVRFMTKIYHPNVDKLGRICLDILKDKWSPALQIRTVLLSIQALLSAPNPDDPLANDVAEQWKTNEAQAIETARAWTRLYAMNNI
MEKK2 mut-MEK5 – signal of MEK5 binding to mutant human MEKK2 PB1 domain | bead flow cytometry, Alexa488-MEK5 binding to MEKK2 mutant | percent response, % at 10 µM | actives 0.35% (n = 290,000) | AID 1530; in the data active = percent response above about 24%, passing the limit was not always enough
Numbers stand for hits; - = inactive; ? = inconclusive; . = no result given; + = active, no number; [ ] = another dose, or the depositor's remark. Only some compounds are listed: those with a hit (about 2.5% of all), similar ones and a draw of the others.

SMILES	MEKK2wt PB1 HTS	Rce1 inhib	MEKK3 PB1 HTS	UBC13 polyUb	MEKK2 mut-MEK5
Oc1c(N=NC(=S)Nc2ccccc2F)c2ccccc2n1Cc1ccccc1Cl	-	+	-	-	-
COc1ccccc1-c1cc(C(F)(F)F)n2ncc(S(=O)(=O)c3ccccc3)c2n1	-	+	-	-	-
CCN(CC)c1ccc(C(=O)c2ccccc2C(=O)O)c(O)c1	-	+	-	-	-
O=C(c1cn(-c2ccccc2)nc1-c1cccs1)N1CCN(c2ccccn2)CC1	-	+	-	-	-
CCCCOc1ccc(-c2cc(C(F)(F)F)c(C#N)c(SCC(=O)O)n2)cc1	-	+	-	-	-
Cn1c(=O)[nH]c(=O)c2c1nc(Sc1ccccc1)n2CCc1ccccc1	-	-	-	-	-
Cn1cc(/C=C2\SC(=S)N(NC(=O)c3cccc(Cl)c3)C2=O)c2ccccc21	48.0[inhibitor]	.	-	.	-
Cc1ccc(S(=O)(=O)N(CC#N)CC#N)cc1	-	-	-	-	-
CCCCNc1c(-c2ccc(SC(C)CC)c(OC)c2)nc2ccc(C)cn12 (configuration not stated)	.	+	.	-	.
Cc1ccc(N/C=C(\C#N)S(=O)(=O)c2ccccc2)cc1	-	-	-	-	-
COc1ccc(NC2CCCN(C(=O)c3ccc(C(C)=O)s3)C2)cc1 (configuration not stated)	-	-	-	-	-
Cc1ccccc1OC(C)C(=O)N1CCC(Cc2ccccc2)CC1 (configuration not stated)	-	+	-	-	-
O=c1c(-c2ccccc2)coc2c(CN3CCCC3)c(O)ccc12	-	+	-	-	-
Cc1ccc(C)c(/C=N/Nc2nc3ccccc3c(=O)n2O)c1	-	-	-	-	-
COCCOC(=O)/C(=C/c1ccc(OC(=O)c2ccccc2)cc1)C(C)=O	4.0	-	-	-	-
COc1ccccc1-c1coc2c(CN3CCN(C)CC3)c(O)ccc2c1=O	-	+	-	-	-
Cc1ccc(OCC(O)Cn2c(N3CCCCC3)nc3c2c(=O)[nH]c(=O)n3C)cc1C (configuration not stated)	-	-	-	-	-
CCOC(=O)CNC(=O)CSc1nc(-c2ccccc2)ns1	-	-	-	-	-
Cc1cccc(N2CCN(C(=O)CSc3nc4ccccc4nc3N3CC(C)OC(C)C3)CC2)c1C (configuration not stated)	-	-	-	-	-
COC(=O)N1C/C=C\C(c2ccc(OC)cc2)N(Cc2ccc(F)cc2)C(=O)C1 (configuration not stated)	-	-	-	-	-
CC(=O)N1CCOc2ccc(S(=O)(=O)N(C)c3cccc(C)c3)cc21	-	-	-	-	-
CCOc1cccc2sc(N(CCN(C)C)C(=O)/C=C/c3cccs3)nc12	144	-	-	-	26
Cn1ccc2c([N+](=O)[O-])cccc2c1=O	-	.	-	-	-
COc1ccccc1/C=C/CN1CCC(n2nccc2NC(=O)CCc2ccccc2)CC1	138	-	-	-	-
Brc1cnc2nc[nH]c2c1	-	-	-	-	-
SMILES	MEKK2wt PB1 HTS	Rce1 inhib	MEKK3 PB1 HTS	UBC13 polyUb	MEKK2 mut-MEK5
Cc1ccc(NC(=O)c2cc(S(=O)(=O)N3CCOCC3)cn2C)cc1F	-	-	-	-	-
COc1cccc(-c2nc(C(N)=O)c3[nH]c(=O)n(-c4cccc(Cl)c4)c3n2)c1OC	-	-	-	50.0	-
CC(NC(=O)C12CC3CC(CC(C3)C1)C2)C(=O)N/N=C/C1=C(N2CCOCC2)C(=C\c2cccc([N+](=O)[O-])c2)/CC1 (configuration not stated)	-	-	-	-	-
Cc1ccc(C)c(OCC(O)CN2CCC(CN3C(=O)c4cccc5cccc(c45)C3=O)CC2)c1 (configuration not stated)	162.0	-	-	-	-
CSC[C@H](NC(=O)COc1cc2c(c3oc(=O)cc(C)c13)CCC(C)(C)O2)C(=O)O	-	+	-	-	-
O=C(CCC1CCCCC1)NCCN1C2=NC[C@H](Cc3ccc(O)cc3)N2C[C@H]1Cc1ccc(O)cc1	-	-	-	-	-
CC(C)c1ccc(NC(=O)c2ccc(NS(C)(=O)=O)cc2)cc1	-	-	-	-	-
O=C1OCCN1C(=O)[C@H]1[C@H](c2ccc(F)cc2)C(c2ccc(F)cc2)=NN1c1ccc(Br)cc1	-	+	-	?	-
COc1ccccc1N1CC(C(=O)Nc2nnc(SCc3ccccn3)s2)CC1=O (configuration not stated)	-	-	-	-	-
COc1ccc(-c2cc3ccccc3n2CC(O)CNCCO)cc1 (configuration not stated)	-	+	-	-	-
COc1ccccc1Oc1c(C)oc2c(CN3CCN(CCO)CC3)c(O)ccc2c1=O	-	+	-	-	-
Cc1ccc(C(=O)c2oc3ccc(Cl)cc3c2NC(=O)CN2CCN(C)CC2)cc1	160	-	-	-	-
COc1ccc(C)cc1NC(=O)CCC(=O)Nc1ccc2nc(N3CCN(C)CC3)cc(C)c2c1	.	+	.	-	.
C/C(CC1(O)C(=O)Nc2ccccc21)=N\O (configuration not stated)	-	+	-	-	-
COc1ccc(OCC(=O)NS(=O)(=O)c2ccc(Cl)cc2)cc1	-	+	-	-	-
CCOc1ccc(-c2c(C(=O)N/N=C/c3cccs3)nnn2-c2nonc2N)cc1	-	+	-	-	-
O=C(O)c1ccc2[nH]c3c(c2c1)CSCC3	-	-	-	-	-
COc1ccc(-c2cc3c(=O)n(CC(=O)NCCCN4CCN(Cc5ccccc5)CC4)ncn3n2)cc1	-	-	-	-	-
FC(F)(F)c1cc(Oc2ccccc2)ncc1-c1nnc(-c2ccccc2Cl)o1	-	+	-	-	-
O=C1C2CCCN2c2ccc(S(=O)(=O)N3CCOCC3)cc2N1Cc1cccc(C(F)(F)F)c1 (configuration not stated)	-8.0	.	-	-	-
N#Cc1c(-c2ccccc2)nc(SCc2cccc(Cl)c2)[nH]c1=O	-	-	-	-	-
Cc1ccc(S(=O)(=O)CC(CN2CCCCC2)N2CCCCC2)cc1 (configuration not stated)	-	.	-	.	-
COCCNC(=S)N/N=C(\C)c1ccc(O)cc1	-	-	-	-	-
Cc1cccc(/C=N/NC(=O)Cn2nnnc2N)n1	-	-	-	-	-
Cc1ccc(C(=O)N/N=C/C2=Cc3ccccc3OC2C)cc1 (configuration not stated)	-	-	-	-	-
Cc1ccccc1Nc1nc(-c2sc(NC(=O)c3cccc(Cl)c3)nc2C)cs1	-	-	-	-	-
COc1ccc(-c2cnc(N)n2C)cc1	-8.0	-	-	-	-
CNc1ccc(C(=O)OCC(=O)NC(=O)NC2CCCC2)cc1[N+](=O)[O-]	.	.	.	-	.
O=C(c1cccc(Cl)c1)C1CCCN(S(=O)(=O)c2ccccc2)C1 (configuration not stated)	-	-	-	-	-
